Screening data deposited in PubChem BioAssay by several laboratories.
GDH-TPI inh – GDH-TPI coupling enzyme inhibitors, primary screen, artefact control for M. tuberculosis FBA inhibitor project, biochemical, absorbance, full deck | inhibition, % at 4.8 µM | 360,000 tested, 1.2% active | AID 588335, 2011 | GDH-TPI coupled enzyme counterscreen, NADH absorbance; in the data active means inhibition above about 30%;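 further: 0% = DMSO wells and 100% = wells lacking the enzyme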
BoNT-A LC inh2 – BoNT/A light chain protease inhibitors, primary screen, biochemical, flow cytometry, MLPCN library; Botulinum neurotoxin type A light chain protease (Clostridium botulinum A str. ATCC 3502); multiplex microsphere protease substrate cleavage; inhibition, % at 10 µM; 360,000 tested, 0.17% active; further: plate controls were buffer without enzyme for full effect and enzyme alone for no effect
BoNT F protease – BoNT/F light chain protease inhibitors, primary screen, biochemical, flow cytometry, MLPCN library. AID 588497, 2011. 360,000 tested, 0.22% active. inhibition, % at 10 µM. Multiplex microsphere protease cleavage assay. Botulinum neurotoxin type F light chain protease (Clostridium botulinum); in the data active means inhibition above about 35%, passing the limit was not always enough; inconclusive means no clear call, values can overlap the other calls; further: plate controls were buffer without enzyme for full effect and enzyme alone for no effect
Anthrax LF prot – Bacillus anthracis LF protease inhibitors, primary screen, biochemical, multiplex microsphere, MLPCN library. Lethal factor (Bacillus anthracis), P15917. inhibition, % at 10 µM. 360,000 tested, 0.12% active. AID 588501, 2011. multiplex microsphere protease cleavage assay; further: plate controls were buffer without enzyme for full effect and enzyme alone for no effect
Mtb FBA inh – Mtb FBA enzyme inhibitors, primary screen, biochemical, fluorescence, strain H37Rv. Fructose-bisphosphate aldolase (Mycobacterium tuberculosis (strain ATCC 25618 / H37Rv)), …. purified M. tuberculosis FBA, fluorescence read-out. inhibition, % at 1 µM. 360,000 tested, 2.3% active; in the data active means inhibition above about 27%;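 further: 0% = vehicle and 100% = reference inhibitor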
Bead autofluor – compound fluorescence in toxin protease inhibitor counterscreen | compound autofluorescence counterscreen, microsphere flow cytometry; hits give high values | fluorescence intensity (concentration not given with the values) | 360,000 tested, 3.1% active; in the data active means fluorescence intensity above about 16000; inconclusive means no clear call, values can overlap the other calls
BoNT-A LC CP1 – BoNT/A light chain protease inhibitors, confirmation, biochemical, flow cytometry, cherry pick 1 | shares compounds with BoNT F protease | multiplex microsphere protease assay | inhibition, % at 10 µM | 720 tested, 3% active; in the data active means inhibition above about 32%
BoNTF LC inh 1 – BoNT/F light chain protease inhibitors, confirmation, biochemical, flow cytometry, cherry pick 1 | shares compounds with BoNT F protease | multiplex microsphere protease cleavage assay | inhibition, % at 10 µM | 720 tested, under 10 active; call rule not given here
Anthrax LF CP1 – Bacillus anthracis LF protease inhibitors, confirmation, biochemical, multiplex microsphere, cherry pick 1. shares compounds with BoNT F protease. multiplex microsphere protease cleavage assay. inhibition, % at 10 µM. 720 tested, under 10 active; call rule not given here
Active calls of the source: *; ? = inconclusive; · = no result shown. Compounds with a hit are over-represented: about 6.6% of the library has one in this group of screens. Unless noted, no stated cut-off is given here; in the data, active means inhibition above about 30%; inconclusive means no clear call, values can overlap the other calls; inactive means below that.

SMILES | GDH-TPI inh | BoNT-A LC inh2 | BoNT F protease | Anthrax LF prot | Mtb FBA inh | Bead autofluor | BoNT-A LC CP1 | BoNTF LC inh 1 | Anthrax LF CP1
COc1ccc(-n2nc(C(=O)NCC(=O)NCc3cccc(F)c3)c3ccccc3c2=O)cc1Cl | 0 | 3 | 36* | 2 | 3 | 6493 | -3 | -24 | -1
CCOC(=O)C1CCN(C(=O)Nc2ccc(OCc3ccccc3)cc2)CC1 | 3 | -4 | ? | 31* | 1 | 3889 | 0 | 0 | -4
CO/N=C(/CNC(=O)c1ccc(F)cc1)c1ccc(Cl)cc1 | -2 | 0 | 4 | 7 | -1 | ? | · | · | ·
CCOc1cc2nc3c4ccccc4n(C)c3nc2cc1OCC | 10 | 48* | 8 | 20 | 12 | 2580 | 8 | 0 | 3
C#CCOC(=O)c1ccccc1C(=O)OCC#C | 0 | 0 | -6 | -3 | 2 | 2823 | · | · | ·
Cc1ccc(C(c2nnnn2C2CCCCC2)N(C)C2CCCCC2)cc1 (configuration not stated) | 2 | 0 | -3 | -1 | 1 | 7015 | · | · | ·
O=C1c2ccc(Cl)cc2S(=O)(=O)c2cccc(C(=O)N3CCC(Cc4ccccc4)CC3)c21 | 3 | 0 | 4 | 1 | -1 | 3994 | · | · | ·
Cc1nn(Cc2cccc(C(=O)NC(C)c3ccc(C(C)(C)C)cc3)c2)c(C)c1[N+](=O)[O-] (configuration not stated) | 10 | -1 | -13 | -4 | 0 | 10254 | · | · | ·
O=c1c2ccccc2nnn1-c1ccc(Br)cc1 | 5 | -8 | 41* | 14 | 1 | 4468 | 0 | 0 | -1
CC(=O)N1N=C(c2ccccc2)CC1c1cccc([N+](=O)[O-])c1 (configuration not stated) | 6 | 2 | 42* | -10 | -3 | 3748 | 0 | -1 | -5
CC(C)(C)c1ccc2c(c1)N(CC(=O)N1CCCC1)C(=O)CO2 | 4 | -1 | -2 | -6 | 2 | 3918 | · | · | ·
COc1ccc(CNC(=O)CSc2nnc(NC(=O)C3CC3)s2)cc1 | 3 | 0 | 35* | -2 | -1 | 3716 | 0 | 0 | 0
O=C(Nc1nc(-c2ccccc2)c(-c2ccccc2)s1)c1ccc(S(=O)(=O)N2CCCCC2)cc1 | -2 | 0 | -7 | -6 | 3 | 11466 | -1 | -6 | -5
COc1ccc(/C=C/c2ccc3ccccc3[n+]2C)cc1OC | 21 | 0 | 5 | 2 | -7 | 4109 | · | · | ·
N#Cc1nc(-c2ccccc2F)oc1NCCc1ccccc1 | -5 | ? | 42* | 2 | 122* | 10751 | -3 | -2 | -4
O=S(=O)(NCc1cccnc1)c1cc(Cl)ccc1Cl | -1 | 34* | 37* | -29 | 2 | 7951 | 1 | -6 | 2
O=[N+]([O-])c1ccc(Sc2cccc3cccnc23)c2cccnc12 | -3 | 24 | 8 | 30* | 0 | 4230 | 17 | 4 | 13
Cc1ccc(N2C(=O)[C@@H]3C(C(=O)CCN4C(=O)c5ccccc5C4=O)=NN[C@@H]3C2=O)cc1 | 7 | -1 | -3 | 0 | 0 | 2596 | · | · | ·
Cc1onc(-c2ccccc2)c1-c1nnc(COC(=O)c2ccc(O)cc2)o1 | -1 | 0 | 1 | 1 | -1 | 5349 | · | · | ·
O=C(CN1C(=O)C2C3C=CC(C3)C2C1=O)OCC(=O)c1ccc(Cl)c([N+](=O)[O-])c1 (configuration not stated) | -1 | 1 | 8 | 3 | -1 | 5914 | · | · | ·
Cc1c(C(=O)OCC(=O)N2CCC(C)CC2)oc2ccccc12 | 3 | 0 | 2 | -4 | 2 | 5230 | · | · | ·
CCCNC(=O)c1ccccc1NC(=O)c1ccccc1N(C)S(=O)(=O)c1ccc(C)cc1 | 8 | -1 | 38* | 1 | 1 | 12100 | -1 | -1 | -1
O=[N+]([O-])c1ccc(-c2cn3c(n2)CCC3)cc1 | 14 | -4 | 37* | 4 | 3 | ? | 1 | -5 | -4
COc1ccccc1NCC(=O)N1CCN(S(=O)(=O)c2ccccc2)CC1 | 1 | -8 | -12 | 32* | -2 | ? | 2 | 2 | 2
Cn1c(=O)[nH]c(=O)c2c1nc1n2CC(O)CN1c1ccccc1 (configuration not stated) | -6 | 3 | 36* | -14 | 4 | 3482 | 0 | -1 | -2
SMILES | GDH-TPI inh | BoNT-A LC inh2 | BoNT F protease | Anthrax LF prot | Mtb FBA inh | Bead autofluor | BoNT-A LC CP1 | BoNTF LC inh 1 | Anthrax LF CP1
C1=C(c2ccccc2)Nc2ncnn2C1c1ccccc1 (configuration not stated) | -3 | 0 | -6 | -5 | 14 | 4287 | · | · | ·
S=C(N/N=C/c1ccc(Cl)c(Cl)c1)Nc1ccccc1Cl | 2 | 0 | 3 | 1 | -3 | 4253 | · | · | ·
Cc1oc(-c2cccs2)cc1C(=O)N1CCCC(C)(C(=O)O)C1 (configuration not stated) | 7 | 0 | 4 | -4 | -1 | 3645 | · | · | ·
O=C(Oc1c(-c2ccccc2)c(=O)n2c3c(cccc13)CC2)c1ccc(F)cc1 | 4 | ? | ? | 37* | 0 | 4267 | 2 | 2 | 2
CCn1nc(-c2ccccc2)c2nc3ccccc3nc21 | 14 | 67* | 38* | 43* | 0 | 3801 | 22 | 2 | 10
Cc1cc(NC(=O)c2cnn3cccnc23)no1 | 9 | 1 | 3 | 2 | 1 | 12933 | · | · | ·
O=C(CSc1nnc(SCc2ccc(Cl)cc2)s1)N/N=C/c1ccc(Cl)cc1Cl | -1 | 0 | 2 | 0 | 0 | 4385 | · | · | ·
CCOc1ccc(Nc2cc(C)nc3c(C)cccc23)cc1 | 11 | 3 | 19 | 16 | -2 | 3358 | · | · | ·
CCCNc1nc2c(c(=O)n(C)c(=O)n2C)n1CCc1ccccc1 | 9 | 0 | 2 | -2 | 3 | 7723 | · | · | ·
COc1ccc(C2=NN(C(=O)CN3CCCC3)C(c3ccc(OC)cc3)C2)cc1 (configuration not stated) | 2 | 2 | 57* | 34* | 8 | 4751 | -1 | -7 | -1
Oc1ccccc1-c1nnc(-c2ccc(C(F)(F)F)cc2)o1 | 16 | 1 | 35* | 1 | 0 | 3316 | 0 | -3 | 1
